hcDAF12 agonist: H. contortus DAF-12 activation, primary screen; HEK293 hcDAF-12 lit1-tk-luc reporter, luminescence; 0% DMSO, 100% Δ7-dafachronic acid; activation, % at 6.8 µM; hit rate 1.4% among 370,000;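 active means activation above the mean of all tested compounds plus 3 SD, cut at about 5.5% in these data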;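 further: 100% = response to 3 µM Δ7-dafachronic acid high control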
ssDAF-12 act: activators of S. stercoralis DAF-12 nuclear receptor; HEK293 ssDAF-12/GRIP1 lit1-tk-luc reporter, luminescence; % of 3 µM dafachronic acid response; hit rate 1% among 370,000; activation, % at 6.8 µM;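 active means activation above the mean over all tested compounds plus 3 SD, cut at about 0.9% in these data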;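 further: 0% = DMSO-only wells and 100% = 3 µM delta7-dafachronic acid wells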
DAX1 inh-1: inhibitors of DAX1 repression of SF-1 activated StAR promoter | hit rate 1.1% among 370,000 | inhibition, % at 6.8 µM | HEK293T StAR-luciferase reporter, SF-1/DAX-1 repression relief;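 active means inhibition above the mean over all tested compounds plus 3 SD, cut at about 3.6% in these data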;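 further: 0% = DAX-1 cells with DMSO and 100% = cells lacking DAX-1 with DMSO; higher inhibition means more luminescence from relief of DAX-1 repression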
FXN GAA850 act: activators of GAA850 frataxin (FXN) promoter. hit rate 0.56% among 360,000. HEK293 lucGAA850 FXN promoter luciferase reporter, 24 h; percent of 10 µM SAHA response. activation, % at 6 µM;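 active means activation above the average of all compounds screened plus 3 SD, cutoff fixed separately per campaign, cut at about 7.5% in these data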;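 further: 0% = DMSO wells and 100% = 10 µM SAHA wells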
hgDAF12 agonist: activates the H. glycines DAF-12 receptor ligand-binding domain | activation, % at 6.8 µM | hit rate 1.8% among 370,000 | HEK293 GAL4-hgDAF12 UAS-luciferase reporter, agonist luminescence; normalized to butyrate control;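 active means activation above a cutoff set at the mean of all screened compounds plus 3 SD, cut at about 10% in these data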;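 further: 0% = DMSO wells and 100% = sodium butyrate wells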
DAX1 inh-2: inhibitors of human orphan nuclear receptor DAX1 (NR0B1) | HEK293 Gal4-DAX1 luciferase reporter, luminescence | inhibition, % at 6.75 µM | AID 504766 | hit rate 0.99% among 340,000;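 active means inhibition above the mean over all tested compounds plus 3 SD, cut at about 4.2% in these data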;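 further: 0% = DAX1-transfected cells with DMSO and 100% = empty-vector control cells with DMSO; inhibition shows as a rise in luminescence from relieved DAX1 repression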
Target sequence (P51843 207-470 limits assumed): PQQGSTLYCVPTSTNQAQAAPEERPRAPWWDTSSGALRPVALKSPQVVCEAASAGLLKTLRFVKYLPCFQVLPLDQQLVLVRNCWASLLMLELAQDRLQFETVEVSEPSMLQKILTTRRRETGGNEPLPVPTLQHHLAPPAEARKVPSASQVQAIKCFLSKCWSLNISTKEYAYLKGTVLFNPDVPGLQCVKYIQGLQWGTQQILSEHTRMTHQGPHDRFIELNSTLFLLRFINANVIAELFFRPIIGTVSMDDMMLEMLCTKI
DAX1 conf: NR0B1 (human) inhibition, confirmation. shares compounds with DAX1 inh-1. HEK293T StAR-promoter luciferase reporter, SF-1/DAX-1 repression. inhibition, % at 6.8 µM. hit rate 87% among 2,400. AID 652134;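 active means inhibition above the average of every tested compound plus 3 SD, cut at about 3.8% in these data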;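 further: 0% = DAX-1 cells with DMSO and 100% = no DAX-1 control cells with DMSO; active compounds raise luminescence by relieving repression of the StAR reporter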
Target sequence (P51843 whole entry, looked up): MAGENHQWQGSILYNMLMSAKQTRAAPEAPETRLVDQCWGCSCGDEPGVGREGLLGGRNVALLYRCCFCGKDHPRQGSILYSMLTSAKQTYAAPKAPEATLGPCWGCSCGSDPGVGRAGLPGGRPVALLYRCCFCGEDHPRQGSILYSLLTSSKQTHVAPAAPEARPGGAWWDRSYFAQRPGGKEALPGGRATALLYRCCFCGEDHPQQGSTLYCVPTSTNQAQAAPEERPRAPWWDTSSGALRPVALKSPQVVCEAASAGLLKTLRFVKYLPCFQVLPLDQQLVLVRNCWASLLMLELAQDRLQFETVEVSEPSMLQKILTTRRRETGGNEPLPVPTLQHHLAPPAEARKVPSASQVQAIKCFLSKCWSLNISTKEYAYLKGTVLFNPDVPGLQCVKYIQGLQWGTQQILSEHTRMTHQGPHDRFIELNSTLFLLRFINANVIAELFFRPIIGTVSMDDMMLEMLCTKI
SF1 mutant ctr: counter-screen for DAX1 inhibitors: nonselective inhibitors with SF-1 AF2 mutant; shares compounds with DAX1 inh-1; HEK293 StAR-luciferase, luminescence; inhibition, % at 6.8 µM; hit rate 78% among 2,400;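 active means inhibition above the mean of all tested compounds plus 3 SD, cut at about 3% in these data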;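 further: 0% = DAX-1 transfected cells with DMSO and 100% = cells without DAX-1 with DMSO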
* hit, by the source's call. Shown are actives, neighbours in structure and some others; about 4.5% of the full set was active somewhere.

Screening Cc1ccc(NC(=O)C/C(N)=N/OC(=O)Nc2cccc(C)c2)cc1 returned hcDAF12 agonist 2.1, ssDAF-12 act -1.1, DAX1 inh-1 5.0*, FXN GAA850 act 1.9, hgDAF12 agonist 3.4, DAX1 inh-2 -0.1, DAX1 conf 2.1 and SF1 mutant ctr 0.6.
Screening O=C(c1cc(-c2ccc(F)cc2)on1)N1CCCc2ccccc21 returned hcDAF12 agonist 0.3, ssDAF-12 act -0.9, DAX1 inh-1 -0.3, FXN GAA850 act 4.2, hgDAF12 agonist 5.5 and DAX1 inh-2 -0.9.
`CN(C)c1ccc(/C=C(\C#N)c2ccccc2)cc1` gave FXN GAA850 act -2.5 and DAX1 inh-2 -0.9.
`O=C(Nc1ccc2[nH]ncc2c1)c1ccccc1` gave hcDAF12 agonist 2.5, ssDAF-12 act -0.4, DAX1 inh-1 1.0, FXN GAA850 act 3.4, hgDAF12 agonist 7.4 and DAX1 inh-2 2.3.
For COc1ccc(-c2cc(NC=O)c3ncc(-c4ccc(OC)c(OC)c4)n3c2)c(OC)c1 the results were hcDAF12 agonist -3.6, ssDAF-12 act -1.2, DAX1 inh-1 6.5*, FXN GAA850 act -0.2, hgDAF12 agonist -3.3, DAX1 conf 12.5* and SF1 mutant ctr -7.6.
`CCOC(=O)CC[C@@H]1CC[C@]2(CCCN(Cc3nccs3)C2)O1` gave hcDAF12 agonist -1.5, ssDAF-12 act -1.3, DAX1 inh-1 0.8 and hgDAF12 agonist -5.4.
For CN1CCN(c2ccc(-c3cccc(NC(=O)COc4ccccc4)c3)nn2)CC1 the results were hcDAF12 agonist 4.7, ssDAF-12 act 0.9, DAX1 inh-1 10.2*, FXN GAA850 act 0.5, hgDAF12 agonist 13.0*, DAX1 inh-2 1.0, DAX1 conf 7.2* and SF1 mutant ctr 2.2.
`CN(CC(=O)Nc1cccc(F)c1)C(=O)CCNC(=O)c1ccco1` gave hcDAF12 agonist -0.7, ssDAF-12 act -1.9, DAX1 inh-1 -1.1, FXN GAA850 act 0.6, hgDAF12 agonist -2.1 and DAX1 inh-2 0.7.
For O=C1CSC(c2cccnc2)N1Cc1ccc(Cl)cc1 (stereo unspecified) the results were hcDAF12 agonist -0.6, ssDAF-12 act -1.4, DAX1 inh-1 0.1, FXN GAA850 act 0.5, hgDAF12 agonist -1.5 and DAX1 inh-2 0.8.
`Cc1ccc2occ(/C=N/NC(=O)c3ccccc3O)c(=O)c2c1` gave hcDAF12 agonist 6.4*, ssDAF-12 act -0.4, DAX1 inh-1 10.4*, FXN GAA850 act -4.0, hgDAF12 agonist 4.8, DAX1 inh-2 0.9, DAX1 conf 7.3* and SF1 mutant ctr 7.6*.
O=C(NCCSSCCNC(=O)c1ccccc1)c1ccccc1 was read as hcDAF12 agonist -1.9, ssDAF-12 act -1.6, DAX1 inh-1 -0.7, FXN GAA850 act 1.8, hgDAF12 agonist 4.4 and DAX1 inh-2 -0.9.
Screening Cc1ccc2nc(-c3cccc(Br)c3)c(Cc3ccccc3C(F)(F)F)n2c1 returned hcDAF12 agonist 0.5, ssDAF-12 act 0.4, DAX1 inh-1 5.1*, hgDAF12 agonist 7.2, DAX1 conf 4.0* and SF1 mutant ctr 4.2*.
CC(=O)c1cc(-c2ccccc2)n(CC(=O)NCc2ccc(F)cc2)c1C was read as hcDAF12 agonist -3.2, ssDAF-12 act -1.5, DAX1 inh-1 -0.7 and hgDAF12 agonist -0.8.
Screening O=C(c1ccc2nc(Cc3ccccc3F)oc2c1)N1CC[C@H](O)C1 returned hcDAF12 agonist 3.5, ssDAF-12 act -0.6, DAX1 inh-1 6.2*, FXN GAA850 act 4.1, hgDAF12 agonist 5.5, DAX1 inh-2 0.3, DAX1 conf 5.9* and SF1 mutant ctr 1.3.
`CCc1ccc(NC(=O)C(=O)c2ccccc2NC(C)=O)cc1` gave hcDAF12 agonist 4.0, ssDAF-12 act -0.2, DAX1 inh-1 9.1*, FXN GAA850 act 5.0, hgDAF12 agonist 10.2, DAX1 inh-2 3.4, DAX1 conf 12.3* and SF1 mutant ctr 7.0*.
Screening CCOC(=O)CNC(=O)CSc1nnc(-c2cccs2)o1 returned hcDAF12 agonist -0.4, ssDAF-12 act -0.8, DAX1 inh-1 -0.8 and hgDAF12 agonist -0.5.
`O=c1cc(N2CCN(c3cccc(Cl)c3Cl)CC2)[nH]c(=O)n1C1CCCCC1` gave hcDAF12 agonist -1.0, ssDAF-12 act -1.4 and hgDAF12 agonist 0.3.
For COc1cc(C(=S)N2CCOCC2)cc(OC)c1OC(=O)c1ccc(F)cc1 the results were hcDAF12 agonist -1.3, ssDAF-12 act -0.8, DAX1 inh-1 -0.2, FXN GAA850 act 0.3, hgDAF12 agonist 0.2 and DAX1 inh-2 0.4.
`COc1ccc(S[C@]2(C(=O)N3CCCC3)CC(=O)N(C(=O)c3ccccc3)[C@@H]2c2ccc(OC)cc2)cc1` gave hcDAF12 agonist 2.5, ssDAF-12 act -1.2, DAX1 inh-1 -1.5 and hgDAF12 agonist 2.2.
For Cc1cccc2c1-c1sc(C(=O)N3CCCCC3)cc1CO2 the results were hcDAF12 agonist 2.7, ssDAF-12 act 0.1, DAX1 inh-1 5.3*, FXN GAA850 act 6.4, hgDAF12 agonist 7.2, DAX1 inh-2 3.4, DAX1 conf 9.6* and SF1 mutant ctr 5.7*.
For CC(C)C[C@@H]1COc2cc(Br)ccc2S(=O)(=O)N1Cc1cn(Cc2ccc(Br)cc2)nn1 the results were hcDAF12 agonist -0.8, ssDAF-12 act -1.6, DAX1 inh-1 0.2 and hgDAF12 agonist -0.8.
COc1ccc(-c2cc(NC=O)c3ncc(-c4cc(OC)c(OC)c(OC)c4)n3c2)cc1 was read as hcDAF12 agonist -0.5, ssDAF-12 act -0.6, DAX1 inh-1 4.6*, FXN GAA850 act 3.0, hgDAF12 agonist -4.3, DAX1 conf 4.0* and SF1 mutant ctr -11.1.
COc1cc(/C=C2\SC(=Nc3ccccc3OC)NC2=O)ccc1O was read as hcDAF12 agonist -2.2, ssDAF-12 act -1.8, DAX1 inh-1 -0.9, FXN GAA850 act -4.4, hgDAF12 agonist 0.5 and DAX1 inh-2 -0.4.
CC(C)C[C@H]1CNC(=S)N1CC1CCCN1C[C@H](Cc1ccc(O)cc1)N1C[C@H](Cc2ccccc2)N(CC2CCCCC2)C1=S (stereo partly specified) was read as hcDAF12 agonist 0.1, ssDAF-12 act -0.5, DAX1 inh-1 0.7, FXN GAA850 act -1.5, hgDAF12 agonist -2.3 and DAX1 inh-2 -1.5.

From PubChem
